Compounds with a hit are over-represented: about 7.9% of the library has one in this group of screens.
HT1080-NT tox = qHTS for induction of synthetic lethality in tumor cells producing 2HG: qHTS for the HT-1080-NT fibrosarcoma cell line; HT-1080-NT fibrosarcoma viability, CellTiter-Glo ATP luminescence, 48 h; Potency, µM (doses to about 46.1 µM), actives largely listed as cytotoxic; actives 1.6% (n = 360,000); AID 686970, 2013;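 note: NT is the 2HG producing partner of a matched IDH1 knockdown line; nearly all actives have a fitted effect of over 55% in size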
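A 48-hour cytotoxicity screen used HT-1080-NT cells plated 2 hours before compound delivery. ATP-based CellTiter-Glo luminescence measured viability, normalized to DMSO and no-cell controls.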
HT1080 IDH1KD tx = qHTS for induction of synthetic lethality in tumor cells producing 2HG: qHTS for the HT-1080-IDH1KD cell line | HT-1080 IDH1 knockdown viability, ATP luminescence, 48 h | Potency, µM (series often up to 46.1 µM), most hits filed as cytotoxic | actives 2% (n = 360,000) | AID 686971, 2013
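Cytotoxicity counter-line: IDH1KD HT-1080, 48 h, CellTiter-Glo. Curves classed by r2, magnitude and activity.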
KB-V1 MDR tox = qHTS assay for MDR1-selective chemotherapeutics: Primary screen using the drug-selected MDR subline cells KB-V1. actives 3.4% (n = 400,000). Potency, µM (top dose mostly 46.1 µM), actives largely listed as cytotoxic. KB-V1 MDR cells viability, CellTiter-Glo, 72 h; note: nearly all actives have a fitted effect of over 60% in size
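KB-V1, DMEM (no phenol red) + 10% FBS; cpd pin-transferred, titration series; 72 h, 37 degrees C; CellTiter-Glo, luminescence. Data normalized, curve-fit.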
SW480 rereplic = A quantitative high throughput screen for small molecules that induce DNA re-replication in SW480 colon adenocarcinoma cells. Potency, µM (highest dose often 46.1 µM), usual class: activators. actives 1.8% (n = 340,000). SW480 DNA re-replication, Hoechst DNA content imaging, 48 h; note: nearly all actives have a fitted effect of over 55% in size
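Treated cells incubate 48 hr (37 C, 5% CO2), are stained 40 min with Hoechst, and nuclear fluorescence is enumerated; a rise in nuclei with high DNA signal marks re-replication.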
MCF10A rerep = A quantitative high throughput screen for small molecules that induce DNA re-replication in MCF 10a normal breast cells; actives 2.9% (n = 350,000); MCF 10A DNA re-replication, Hoechst nuclear intensity, 48 h; Potency, µM (series often up to 46.1 µM), usual class: activators; note: nearly all actives have a fitted effect of over 50% in size
KB-3-1 tox = qHTS assay for MDR1-selective chemotherapeutics: Primary screen using the parental adenocarcinoma cell KB-3-1; KB-3-1 viability, CellTiter-Glo ATP luminescence, 72 h; Potency, µM (series often up to 46.1 µM), actives largely listed as cytotoxic; actives 1.4% (n = 400,000); note: nearly all actives have a fitted effect of over 60% in size
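Using CellTiter-Glo luminescence, growth of non-resistant KB-3-1 adenocarcinoma cells is assessed 72 h after pin-tool compound addition at 37 °C. Normalized responses across the concentration series yield fitted curves.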
Each line names hits and unclear results; the compound was inactive in the other large screens; ! = repeats disagree. Calls come from the whole dose curve; as a rule, active = well fitted curve in the direction sought with a large enough effect; inconclusive = small, poorly fitted or top-dose-only effect, or another doubt; inactive = no such curve, though single readings can be large; an effect the other way counts as inactive or inconclusive.

Cc1nn(-c2ccccc2)nc1CNC(=O)c1ncoc1-c1ccccc1	HT1080-NT tox inconclusive, HT1080 IDH1KD tx inconclusive, MCF10A rerep 23µM
O=S1(=O)N=C(Nc2ccc(N3CCOCC3)cc2)c2ccccc21	none
COc1cc2ccc(C(C)=NOC(C)=O)cc2cc1OC	KB-V1 MDR tox 2.1µM, KB-3-1 tox 5.2µM (no result: SW480 rereplic, MCF10A rerep)
O=S(=O)(Nc1cccc(F)c1)c1ccc(S(=O)(=O)N2CCOCC2)cc1	none (no result: SW480 rereplic, MCF10A rerep)
Cc1cc(C)c2nc(N(CCCN(C)C)C(=O)c3ccc(S(=O)(=O)N4CCCCCC4)cc3)sc2c1	HT1080-NT tox 16µM, HT1080 IDH1KD tx 16µM, KB-V1 MDR tox inconclusive, SW480 rereplic inconclusive, MCF10A rerep inconclusive, KB-3-1 tox inconclusive
CCCN(C(=O)c1cccc(S(=O)(=O)N2CCCc3ccccc32)c1)C1CCS(=O)(=O)C1 (stereo not given)	none
CC1(C)CC[C@]2(C(=O)O[C@@H]3OC(CO)[C@@H](O)[C@H](O)[C@H]3O)CC[C@]3(C)C(=CCC4[C@@]5(C)CC[C@H](O[C@@H]6OC(C(=O)O)[C@@H](O)[C@H](O)[C@H]6O)C(C)(C)C5CC[C@]43C)[C@@H]2C1 (stereo not given in full)	MCF10A rerep 18µM
Cc1nc(CNC(=O)CC2C(=O)NCCN2Cc2ccc(F)cc2)cs1 (stereo not given)	KB-V1 MDR tox inconclusive
COc1cc2nc(Nc3ccc(C)c(Cl)c3)nc(N)c2cc1OC	HT1080-NT tox inconclusive, HT1080 IDH1KD tx 13µM, KB-V1 MDR tox inconclusive, SW480 rereplic 20.6µM, MCF10A rerep 20.6µM
COc1cc(/C=N/Nc2ncnc3sc4c(c23)CCC4)ccc1O	HT1080 IDH1KD tx inconclusive, SW480 rereplic 23µM, MCF10A rerep inconclusive, KB-3-1 tox inconclusive
O=C(CCCN1C(=O)/C(=C/c2cccc(Br)c2)SC1=S)Nc1cccnc1	HT1080-NT tox inconclusive, HT1080 IDH1KD tx inconclusive, SW480 rereplic 18µM, MCF10A rerep 18µM, KB-3-1 tox inconclusive
CC(C(=O)Nc1ccc(C#N)cc1)N1CCN(C(=O)C2CC2)CC1 (stereo not given)	none
COc1cc(OC)cc(N2CCN(S(=O)(=O)c3ccc(-n4cnnn4)cc3)CC2)c1	none
C[N+](C)(C)CC(=O)N/N=C/c1c2ccccc2cc2ccccc12	KB-V1 MDR tox inconclusive, MCF10A rerep 18.4µM
CN(C)C1(CNC(=O)COc2ccc([N+](=O)[O-])cc2)CCCCC1	none (no result: HT1080-NT tox, HT1080 IDH1KD tx, SW480 rereplic, MCF10A rerep)
Cc1cccc(NC2CCCCC2NS(=O)(=O)c2ccccc2)c1 (stereo not given)	none
c1ccc2nc3c(nc2c1)[nH]c1ccccc13	none
COCC(=O)N1CCC(Oc2ccc(C(=O)NCCCC3CCCC3)cc2)CC1	KB-V1 MDR tox 9.2µM, KB-3-1 tox inconclusive
CC(C)(C)c1ccc(S(=O)(=O)NNC(=O)c2cc3ccccc3[nH]2)cc1	HT1080-NT tox 21µM, HT1080 IDH1KD tx 21µM
C[C@H]1COC(=O)[C@@H](Cc2ccc(F)cc2)C/C=C\C[C@@H](CC(=O)N[C@@H](CO)Cc2ccccc2)C(=O)N1	KB-3-1 tox inconclusive
COc1ccc(CCn2c(N3CCN(C)CC3)nc3c2c(=O)[nH]c(=O)n3C)cc1	none
COCCCNc1cc(C)nc2ccccc12	none
COc1cc(NC(=O)C2CC(c3c(F)cccc3Cl)=NO2)cc(OC)c1OC (stereo not given)	KB-V1 MDR tox inconclusive, MCF10A rerep inconclusive, KB-3-1 tox inconclusive
O=C1c2[nH]nc(-c3ccccc3O)c2C(c2ccc(F)cc2)N1Cc1ccco1 (stereo not given)	HT1080-NT tox inconclusive, HT1080 IDH1KD tx inconclusive, KB-V1 MDR tox 6.51µM, SW480 rereplic inconclusive, MCF10A rerep inconclusive, KB-3-1 tox inconclusive
COc1ccc(-c2csc(C(C)(O)c3cccnc3)n2)cn1 (stereo not given)	none (no result: SW480 rereplic, MCF10A rerep)
COc1c(/C=N/NC(N)=S)c(C)nn1-c1ccccc1	KB-V1 MDR tox 9.2µM, KB-3-1 tox inconclusive
C=CCn1c(=O)c(CCC(=O)Nc2ccc(N3CCOCC3)cc2)nc2cc(C(F)(F)F)ccc21	none
Cc1ccc(Nc2nc(CSc3nnc(-c4ccccc4C)n3C)cs2)cc1	KB-V1 MDR tox 6.51µM, MCF10A rerep inconclusive, KB-3-1 tox inconclusive
Cc1[nH]n(-c2ccccc2)c(=O)c1C(c1ccc(O)c([N+](=O)[O-])c1)c1c(C)[nH]n(-c2ccccc2)c1=O	none
COc1ccc(CCNC(=O)COC(=O)Cn2cnc3ccccc32)cc1OC	none
COc1ccc(C(=O)/C=C/c2cc(C(=O)O)cc3c2OCOC3)c(O)c1	HT1080-NT tox inconclusive, HT1080 IDH1KD tx inconclusive, MCF10A rerep 18.4µM
Clc1ccc(C(c2cccs2)N2CCNCC2)cc1 (stereo not given)	HT1080 IDH1KD tx inconclusive, KB-V1 MDR tox inconclusive (no result: SW480 rereplic, MCF10A rerep)
Cc1ccc(C(=O)Nc2ccc(Cl)cn2)cc1	HT1080-NT tox 16µM, HT1080 IDH1KD tx 10µM, KB-V1 MDR tox 6.5µM, KB-3-1 tox inconclusive
O=C(Nc1cccnc1)c1cc2c(s1)-c1ccccc1OC2	none
C(=C\c1nc2ccccc2s1)/c1ccc2c(c1)OCO2	KB-3-1 tox inconclusive (no result: HT1080-NT tox, HT1080 IDH1KD tx, SW480 rereplic, MCF10A rerep)
COc1cc(CNc2ccc(C(=O)O)cc2)cc(Br)c1OCC(=O)NC(C)(C)C	KB-V1 MDR tox inconclusive
COC(C(=O)Nc1ccc(S(=O)(=O)Nc2cccc3ccccc23)cc1)c1ccccc1 (stereo not given)	KB-V1 MDR tox 18.4µM, MCF10A rerep inconclusive (no result: SW480 rereplic)
CCc1ccc(Nc2nc(N3CCOCC3)nc(N3CCOCC3)n2)cc1	SW480 rereplic 8.2µM, KB-3-1 tox inconclusive

Bioassay records as filed in PubChem.
